Shown are actives, neighbours in structure and some others; about 2.4% of the full set was active somewhere.
FEN1 inhibitor: blocks human flap endonuclease 1; P39748; Recombinant FEN1 flap cleavage, fluorescence, 15 min; Potency, µM (titrated, usually from 114 µM), for inactives: top-dose activity change, negative = inhibition, actives largely listed as inhibitors; 0.35% of 390,000 active; AID 588795; also: % is scaled to controls: 0 for no effect and ±100 for the full control effect; nearly all actives have a fitted effect of over 65% in size
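Reaction started by adding substrate (50 nM final) to 10 nM enzyme after 15 min room-temperature compound preincubation. Reads at 0 and 15 min, with data normalized and fitted to a four-parameter Hill equation.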
Pol beta inh: blocks human DNA polymerase beta activity; P06746; Potency, µM (top dose mostly 114 µM), without a hit: at the top dose activity change, negative = inhibition, usual class: inhibitors; 1.3% of 340,000 active; AID 485314; Pol beta primer extension/strand displacement, fluorescence kinetic; also: % is scaled to controls: 0 for no effect and ±100 for the full control effect
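Curves were derived by four-parameter Hill fits of normalized qHTS data. The kinetic fluorescent primer-extension read was taken at 0 and 10 min after 50 nM substrate, following a 15 min room-temperature preincubation of 10 nM enzyme with compounds.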
Pol kappa inh-1: DNA polymerase kappa (human) inhibition. purified Pol kappa, fluorescent DNA synthesis assay, 10 min. Q9UBT6. Potency, µM (titrated, usually from 107 µM), without a hit: at the highest dose activity, negative = inhibition, hits mostly inhibitors. AID 588579. 0.53% of 400,000 active; also: % is scaled to controls: 0 for no effect and ±100 for the full control effect
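Fluorescent qHTS in 1536-well format: enzyme (10 nM) and compound sat 15 min at room temperature before 50 nM substrate (final) was added. Signal taken at 0 and 10 min; no-enzyme buffer wells were negative controls.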
WRN helicase inh: blocks human WRN helicase | Potency, µM (doses to about 114 µM), inactives show at the highest dose activity change, negative = inhibition, most hits filed as inhibitors | Q14191 | WRN helicase unwinding, fluorescent forked duplex, kinetic | 0.46% of 360,000 active; also: % is scaled to controls: 0 for no effect and ±100 for the full control effect; nearly all actives have a fitted effect of over 55% in size
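Primary qHTS, 1536-well format. 20 nM WRN + compound, 15 min RT; start with 100 nM forked fluorophore/quencher duplex, 2 mM ATP (final); kinetic read ex 525/em 598 nm.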
Pol iota inh: blocks human DNA polymerase iota activity. Q9UNA4. Pol iota fluorescent replication assay, 10 min. 1% of 390,000 active. AID 588590. Potency, µM (titrated, usually from 115 µM), for inactives: top-dose activity, negative = inhibition, usual class: inhibitors
Target sequence (Q9UNA4 whole entry, looked up): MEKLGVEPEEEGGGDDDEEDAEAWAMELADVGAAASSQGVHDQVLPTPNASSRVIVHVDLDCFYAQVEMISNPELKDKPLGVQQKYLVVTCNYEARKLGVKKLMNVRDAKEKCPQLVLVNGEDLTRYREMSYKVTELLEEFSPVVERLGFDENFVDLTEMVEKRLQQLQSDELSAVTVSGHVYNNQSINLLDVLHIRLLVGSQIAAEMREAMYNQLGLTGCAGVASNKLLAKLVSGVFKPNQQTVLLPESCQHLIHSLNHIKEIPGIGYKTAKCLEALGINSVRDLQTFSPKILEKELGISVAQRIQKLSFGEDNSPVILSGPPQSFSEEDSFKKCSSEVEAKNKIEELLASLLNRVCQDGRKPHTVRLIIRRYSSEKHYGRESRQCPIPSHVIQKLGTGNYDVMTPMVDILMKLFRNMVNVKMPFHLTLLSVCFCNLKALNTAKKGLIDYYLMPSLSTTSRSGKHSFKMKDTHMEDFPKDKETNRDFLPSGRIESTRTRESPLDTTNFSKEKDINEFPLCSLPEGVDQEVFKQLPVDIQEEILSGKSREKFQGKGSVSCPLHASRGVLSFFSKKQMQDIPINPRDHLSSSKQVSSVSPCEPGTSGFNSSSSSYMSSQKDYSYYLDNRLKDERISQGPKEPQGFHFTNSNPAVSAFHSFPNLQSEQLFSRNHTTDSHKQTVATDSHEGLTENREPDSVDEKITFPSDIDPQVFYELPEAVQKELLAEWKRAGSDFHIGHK
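Fluorescent replication assay read twice, at 0 min and 10 min after adding 50 nM (final) substrate. Enzyme (10 nM) and compounds were first incubated 15 min at room temperature; enzyme-free buffer wells were negative controls.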
Pol eta inh-1: inhibitors of human DNA polymerase eta. Q9Y253. recombinant Pol eta, fluorescent DNA replication assay. Potency, µM (titrated, usually from 114 µM), inactives show top-dose activity change, negative = inhibition, hits mostly inhibitors. 1.2% of 390,000 active; also: % is scaled to controls: 0 for no effect and ±100 for the full control effect
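Pol eta at 10 nM preincubated with compounds 15 min at room temperature; reaction started with fluorescent substrate (50 nM final) and read kinetically at 0 and 10 min.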
Pol kappa inh-2: confirmation of human DNA polymerase kappa inhibitors | shares compounds with Pol eta inh-1 | 76% of 920 active | Potency, µM, hits mostly inhibitors | purified Pol-kappa, fluorescent strand-displacement substrate
Pol eta inh-2: Pol eta (human) inhibition, cherry-pick confirmation | shares compounds with Pol eta inh-1 | 64% of 2,600 active | Pol eta primer extension, TAMRA/BHQ fluorescence, 10 min | Potency, µM, most hits filed as inhibitors
Starred values were filed as active, the others as inactive; ? = inconclusive; . = no result given; [ ] = dose if it differs, or a comment. Calls follow the shape of the dose curve; as a rule, active = well fitted curve in the direction sought with a large enough effect; inconclusive = small, poorly fitted or top-dose-only effect, or another doubt; inactive = no such curve, though single readings can be large; an effect the other way counts as inactive or inconclusive. Potency is read from the fitted curve at half-maximal effect.

SMILES | FEN1 inhibitor | Pol beta inh | Pol kappa inh-1 | WRN helicase inh | Pol iota inh | Pol eta inh-1 | Pol eta inh-2 | others
CC(C)CC1=NN2C(=N)/C(=C\c3coc4ccccc4c3=O)C(=O)N=C2S1 | 32µM* | 20µM* | ? | ? | ? | 20µM* | 76*
Cc1oc(/N=C/c2cccc3ccccc23)c(C#N)c1C | -23% | 16% | ? | ? | 22µM* | 25µM* | 48*
Cn1cnc2c(ncn2[C@@H]2O[C@H](CO)[C@@H](O)[C@H]2O)c1=N | . | . | -2%[19.4 µM] | . | . | . | .
COc1ccc(OCC(=O)NCC2(N3CCN(C)CC3)CCCCC2)cc1 | -6% | 37% | -1% | . | 7% | -6% | .
Cc1cc2oc(C(=O)Nc3sc4c(c3C(=O)NCc3ccco3)CCC4)cc(=O)c2cc1C | -17% | ? | ? | . | ? | 50µM* | ? | Pol kappa inh-2=?
COc1ccc(C2=Nn3c(nnc3-c3ccccc3Cl)SC2)cc1OC1CCOC1 (centres undefined) | 0% | . | -22% | . | -12% | -7% | . | Pol kappa inh-2=8.4*
CCN(CC)CCNc1ccc(CO)c2oc3cc(Cl)ccc3c(=O)c12 | . | . | . | 7% | . | -13% | .
Cc1cc(C2(c3ccc(O)c(C)c3)OC(=O)c3ccccc32)ccc1O | -14% | 35µM* | -35% | -36%[57.1 µM] | ? | ? | ?
CC(=O)Oc1ccc(C(=O)Nc2cccc(C(=O)c3cccc(NC(=O)c4ccc(OC(C)=O)cc4)c3)c2)cc1 | ? | 13µM* | ? | ? | 7.9µM* | 3.2µM* | 54*
O=C(Nc1ccccc1-c1ccccc1)c1ccccc1 | -13% | 15% | -3% | -2% | 5% | 1% | .
COc1cc(N)c(Cl)cc1C(=O)OCCCN1CCCCC1 | . | . | 6%[19.4 µM] | . | . | . | .
CCS(=O)(=O)N1CCC2(CC1)OC(=O)C(C)=C2C(=O)NCc1ccccc1C | -1% | 4% | 2% | . | 18% | -5% | .
O=C(O)c1cccc(NC(=O)c2ccc(N3C(=O)c4ccc(C(=O)Nc5cccc(C(=O)O)c5)cc4C3=O)cc2)c1 | 3% | 3% | -14% | -20%[57.1 µM] | 44% | -21% | .
O=C(C[n+]1cccc2cccc(O)c21)c1ccc(Br)cc1 | 18% | . | 6% | . | 24% | . | .
COc1ccc(/C=N/Nc2nc(C(=O)O)cs2)cc1 | 1% | ? | ? | -14% | 20µM* | 32µM* | ?
O=C(NN1C(=O)/C(=C/c2ccc(O)c(O)c2)SC1=S)c1ccccc1 | -34% | 18µM* | 40µM* | ? | 22µM* | 1.1µM* | ?
CCN(c1ccc(C)cc1)S(=O)(=O)c1nnc(NC(=O)C2CCCCC2)s1 | -4% | -1% | -3% | . | 9% | . | .
O=C(NCc1ccccc1)c1ccc2c(=O)[nH]c3c(C(=O)NCC4CCCO4)sc(=S)n3c2c1 (centres undefined) | -24% | ? | -15% | ? | 38% | ? | ?
C=CCc1ccccc1OCCSc1nc(-c2ccc(C(C)(C)C)cc2)nc2cc(=O)[nH]n12 | ? | 40µM* | -32% | . | ? | ? | 76*
Cc1ccc(S(=O)(=O)NC(=O)c2ccc(-c3ccc(C)c4ccccc34)o2)cc1 | -29% | ? | ? | ? | ? | 32µM* | ?
CNC(=S)N/N=C/c1ccc(-c2ccc(C(=O)O)cc2)o1 | -1% | ? | ? | -8%[11.6 µM] | ? | 22µM* | 34*
